Data from PubChem BioAssay (NCI).
Compounds without any hit were thinned out: in the full panel of roughly 83,000, 20% have a hit.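 Single-dose data. Exposure time 48 hours. Values below 10 considered active.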 Values without a mark were called inactive. Activity calls are given as the source filed them.

Tests used:
Experiment in all cases: NCI-60 one-dose screen, 48 h (100 = growth as untreated, 0 = no growth, -100 = all killed)
Conditions in all cases: 10 µM unless noted
[1] = tested on: NCI-H226 lung
[2] = tested on: NCI-H322M lung
[3] = tested on: NCI-H460 lung
[4] = tested on: HOP-92 NSCLC
[5] = tested on: NCI-H522 lung
[6] = tested on: A549/ATCC NSCLC
[7] = tested on: 786-0 renal
[8] = tested on: COLO 205 colon
[9] = tested on: DU-145 prostate
[10] = tested on: K-562 leukemia
[11] = tested on: MALME-3M melanoma
[12] = tested on: MDA-MB-231 breast
[13] = tested on: RXF 393 renal
[14] = tested on: SF-268 CNS
[15] = tested on: SF-295 CNS
[16] = tested on: SF-539 CNS
[17] = tested on: UACC-257 melanoma
[18] = tested on: M14 melanoma
[19] = tested on: HCT-15 colon
[20] = tested on: HOP-62 NSCLC

Row | SMILES | growth [1] | growth [2] | growth [3] | growth [4] | growth [5] | growth [6] | growth [7] | growth [8] | growth [9] | growth [10] | growth [11] | growth [12] | growth [13] | growth [14] | growth [15] | growth [16] | growth [17] | growth [18] | growth [19] | growth [20]
1 | O=C(CCCN1C(=O)/C(=C/c2ccccc2F)SC1=S)N1CCOCC1 | 110% | 85.5% | 97.8% | 86.4% | 48.8% | 93.1% | 89.8% | 126% | 74.5% | 59.7% | 72.5% | 73.4% | 83.7% | 95.6% | 103% | 92.7% | 83.6% | 77.6% | 74.3% | –
2 | N#Cc1c(-c2ccc(Cl)cc2)nc2c(-c3ccccc3)c(Nc3ccccc3)nn2c1N | 41.5% | 64% | -8.88% (active) | 35.2% | 72.3% | 29.5% | 25.1% | – | 63.6% | 67.3% | 79.9% | 26% | 78.8% | 82.4% | 46% | 80.6% | 105% | 70.1% | 67.2% | –
3 | O=C(CCN1C(=O)/C(=C/c2ccccc2F)SC1=S)N1CCOCC1 | 105% | 80.5% | 90.7% | 133% | 41.4% | 102% | 77.4% | 108% | 57.5% | 32.2% | 74.1% | 71% | 41.2% | 101% | 97.8% | 87.8% | 89.8% | 80.5% | 45.5% | –
4 | COc1ccc(C(=O)/C=C/c2ccc(OCc3ccc(Cl)cc3)c(OC)c2)cc1OC | 56.4% | 70.9% | 61.9% | 64.9% | 68.3% | 70% | 80.7% | 88.4% | 72.3% | 23.9% | 82.3% | 57.7% | 96.2% | 78.7% | 68.3% | 71.8% | 83.5% | 78.1% | 34.2% | –
5 | Cc1ccc2c(n1)C(=O)C(Cl)=C(Nc1cccc(C(C)C)c1)C2=O | 35.4% | 85% | 78.8% | 110% | 23.4% | 29.9% | 68.4% | 112% | 22.5% | 3.49% (active) | 83.8% | 45.8% | 73.1% | 80.9% | 70.1% | 80.7% | 1.85% (active) | 44.7% | 32.4% | –
6 | COc1cc2nc(-c3ccc(C)cc3)cc(OCCCNCC3CCCO3)c2cc1OC (stereo not drawn) | 89.4% | 70.4% | 38% | 47% | 59.1% | 61.6% | 73.5% | 45.4% | 60% | 43.6% | 50% | 59.1% | 59.6% | 79.7% | 59.9% | 73.7% | 17.8% | 14.3% | 38% | –
7 | N#Cc1nc(-c2ccccc2)oc1N1CC[C@@H](CO)C1 | 94% | 93.8% | 99.7% | 98.5% | 95.1% | 101% | 103% | 106% | 100% | 96% | 110% | 99.1% | 118% | 105% | 97.1% | 102% | 110% | 103% | 100% | –
8 | N#Cc1nc(-c2ccccc2)oc1S(N)(=O)=O | 103% | 100% | 93.3% | – | -44.5% (active) | 101% | 51.1% | – | 82.5% | 21.5% | 64.9% | 47.9% | 45.8% | 110% | 101% | 36.8% | 78.3% | 40.7% | 27.1% | 111%
9 | O=C(N/N=C/c1ccc(Cl)s1)c1[nH]c2ccc(Br)cc2c1-c1ccccc1 | 55.9% | 49.4% | 3.42% (active) | 35.6% | -35.1% (active) | 21.2% | 7.94% (active) | -68.4% (active) | 22% | 6.77% (active) | 53.4% | 1.52% (active) | 71.7% | 42.1% | 15.5% | 3.35% (active) | 52% | 5.47% (active) | 15.6% | –
10 | CCOC(=O)c1c(NC(=O)c2cccc(C(F)(F)F)c2)sc2cc(O)ccc12 | 98.1% | 98% | 99.9% | 102% | 81.3% | 101% | 109% | 107% | 98.9% | 97.3% | 92.4% | 87.1% | 113% | 96.9% | 102% | 89.7% | 108% | 101% | 92.8% | –
11 | COC(=O)C(C)NS(=O)(=O)/N=C1\NC(=O)NC1=C(Cl)Cl (stereo not drawn) | 106% | 102% | 113% | 107% | 101% | 105% | 103% | 115% | 109% | 104% | 99% | 106% | 124% | 98.2% | 103% | 95.7% | 99.7% | 94.7% | 102% | –
12 | CN(C)c1ccc(/C=C2\Cc3c(F)ccc(Br)c3C2=O)cc1 | 76.3% | 85.6% | 88.7% | 91.5% | 96.1% | 94.1% | 98.2% | – | 97.5% | 98.4% | 92.8% | 90.8% | 108% | 101% | 101% | 97.5% | 91.3% | 92.1% | 96.9% | –
13 | N=C1CC(=O)NN1C(=O)CSc1nc2sc3c(c2c(=O)n1-c1ccc(Cl)cc1)CCCC3 | 103% | 103% | 101% | 80.1% | 102% | 102% | 94.2% | – | 111% | 94.6% | 90.5% | 87.7% | 119% | 99.7% | 97.6% | 97.3% | 106% | 99.3% | 106% | –
14 | O=C(NNc1nc2cc(F)ccc2n2c(CN3CC4(COC4)C3)ccc12)c1cnccn1 | 7.31% (active) | 22.7% | -7.69% (active) | 45.2% | 2.26% (active) | 13.2% | -6.84% (active) | 20.2% | 24.8% | 13.4% | 19.5% | 30.6% | 39.2% | 22.8% | 14.3% | 3.55% (active) | -8.36% (active) | -26.4% (active) | 33.1% | –
15 | Cn1cc(-c2cc(N)n3nc(-c4cn(C)c5ccc(Br)cc45)cc3n2)c2cc(Br)ccc21 | – | 86.2% | 69% | 76.9% | 102% | 91% | 94% | 118% | 60.5% | 5.07% (active) | 102% | 63.3% | 147% | 82.5% | 105% | 85.2% | 109% | 65.5% | 41.7% | 94.8%
16 | CC(=O)Oc1ccccc1C(=O)Nc1ccc(C(=O)/C=C/c2ccncc2)cc1 | 92.5% | 78.3% | 45.8% | 66.1% | 71.8% | 56.5% | 33.9% | 66% | 35.6% | 6.54% (active) | 86.6% | 33.6% | -4.73% (active) | 85.5% | 49.5% | 4.63% (active) | 92.4% | 30.3% | -23.9% (active) | –
17 | Cc1nc(-c2cc3ccccc3oc2=O)ccc1C(=O)/C=C/c1ccc(Cl)c(Cl)c1 | 108% | 104% | 100% | – | 98.9% | 107% | 99.3% | 113% | 102% | 103% | 96.9% | 95.5% | 119% | 99.8% | 95.7% | 92.5% | 120% | 107% | 107% | –
18 | COc1ccc(-c2cc(C(=O)N=Nc3c(O)[nH]c4ccccc34)c3ccccc3n2)cc1OC | 86.2% | 89.7% | 99% | 89.5% | 90.2% | 95.7% | 104% | 98.3% | 104% | 106% | 95.6% | 91.5% | 101% | 100% | 95.7% | 95.6% | 98.2% | 95.6% | 96.9% | –
19 | CN1C(=O)N(c2ccccc2)C2N=C(N/N=C/c3ccccc3)SC21 (stereo not drawn) | 58.7% | 42.5% | 9.53% (active) | – | -12.3% (active) | 33% | 33.9% | 3.78% (active) | 19.6% | 12% | 47.9% | 31.9% | -2.78% (active) | 55% | 30.5% | -6.36% (active) | 64% | -18.9% (active) | 30.3% | –
20 | CNC(=O)c1cc(-c2ccc(NC(=O)Nc3ccc(N4CCOCC4)c(C(F)(F)F)c3)cc2)nc2cccnc12 | – | 71.7% | 23.9% | – | 65.5% | 51.6% | 25.9% | 84.7% | 69.6% | 34.3% | 60.7% | 63.9% | -15.9% (active) | 80.2% | 9.49% (active) | 30.1% | 89.2% | 77.2% | 33.5% | 80.6%
21 | C=CCn1c(SCC(=O)c2ccc(Br)cc2)nnc1-c1c[nH]c2ccccc12 | – | 99.5% | 106% | 91.4% | 96.3% | 103% | 98.6% | 108% | 106% | 85.5% | 90.7% | 96.9% | 113% | 102% | 93.2% | 91.8% | 108% | 97.4% | 99% | –
22 | CCCCN1C(=O)/C(=c2\sc3n(c2=O)C2C(NN=3)N(CC)C(=O)N2CC)c2cc(Cl)ccc21 (stereo not drawn) | – | 96.3% | 78.5% | 71.3% | 46.5% | 89.3% | 90.7% | 114% | 94.8% | 25.3% | 73.9% | 58.3% | 77% | 75.4% | 62.3% | 59.4% | 89.4% | 70.3% | 43.9% | –
23 | [Cl][Ru].c1ccc(-c2cccc(-c3ccccn3)n2)nc1.c1ccc(-c2ccnc3c2ccc2c(-c4ccccc4)ccnc23)cc1 | – | 76.6% | 54.8% | -12.5% (active) | 13.3% | 60.5% | 89.3% | -60% (active) | 32.6% | 32.4% | 2.72% (active) | 32.3% | 48.4% | 28.5% | 95.7% | 15.3% | 26.9% | 71.1% | 90.4% | 78.7%
24 | COc1cc(/C=C/C(=O)c2cc(OC)c(OC)c(OC)c2)ccc1OCc1ccc(F)cc1 | – | 49.7% | 54% | 44.7% | 56.4% | 51.2% | 62.8% | 70% | 58.3% | 11.7% | 67.6% | 46.8% | 77.7% | 58% | 54.7% | 9.22% (active) | 79.8% | 71% | 16% | 36.2%
25 | NS(=O)(=O)c1cccc(Nc2nc(SCC(=O)c3ccc([N+](=O)[O-])cc3)nc3ccccc23)c1 | – | 82.7% | 36.3% | – | 19.3% | 70.6% | 44.6% | 83.1% | 42.8% | 19.7% | 58.6% | 55.6% | 57% | 54.5% | 36.8% | 52.2% | 88.9% | 38.5% | 34.5% | 71.9%
26 | NS(=O)(=O)c1ccc(Nc2nc(Nc3ccccc3)nc(-n3nc(-c4ccccc4)cc3-c3ccccc3)n2)cc1 | – | 57.2% | 5.81% (active) | 26.8% | 58.5% | 25.9% | 20.1% | 9.92% (active) | 32.3% | 11.5% | 60% | 37% | 22.8% | 37.8% | 34.3% | 37.2% | 59.6% | 26.5% | 18.3% | 63.7%
27 | OC1CCN(CCCOc2c3ccccc3nc3c2oc2ccc(Cl)cc23)CC1 | – | -1.27% (active) | 4.79% (active) | 14% | -51.4% (active) | 1.98% (active) | 11.7% | -13.1% (active) | 5.05% (active) | 3.22% (active) | 1.25% (active) | 17% | -10.8% (active) | 22.8% | 8.74% (active) | 14.6% | 23.6% | -4.12% (active) | 10.1% | 27%
